The supplement of paper PMC11732987, “Enantioselective OTUD7B fragment discovery through chemoproteomics screening and high-throughput optimisation” (Communications Chemistry, 2025)

Tests used:
Assay in all cases: log2 ratio of Biotin-Ahx-Ub-VS probe labelling (fragment/DMSO); higher = less target engagement (more negative = stronger competition), active = hit call of the paper (q ≤ 0.05, log2 ratio ≤ -1)
Conditions in all cases: compound concentration: 200 uM; treatment time: 3 h
USP19 = biological target: T1, USP19 (UniProt O94966)
T1 sequence (whole entry): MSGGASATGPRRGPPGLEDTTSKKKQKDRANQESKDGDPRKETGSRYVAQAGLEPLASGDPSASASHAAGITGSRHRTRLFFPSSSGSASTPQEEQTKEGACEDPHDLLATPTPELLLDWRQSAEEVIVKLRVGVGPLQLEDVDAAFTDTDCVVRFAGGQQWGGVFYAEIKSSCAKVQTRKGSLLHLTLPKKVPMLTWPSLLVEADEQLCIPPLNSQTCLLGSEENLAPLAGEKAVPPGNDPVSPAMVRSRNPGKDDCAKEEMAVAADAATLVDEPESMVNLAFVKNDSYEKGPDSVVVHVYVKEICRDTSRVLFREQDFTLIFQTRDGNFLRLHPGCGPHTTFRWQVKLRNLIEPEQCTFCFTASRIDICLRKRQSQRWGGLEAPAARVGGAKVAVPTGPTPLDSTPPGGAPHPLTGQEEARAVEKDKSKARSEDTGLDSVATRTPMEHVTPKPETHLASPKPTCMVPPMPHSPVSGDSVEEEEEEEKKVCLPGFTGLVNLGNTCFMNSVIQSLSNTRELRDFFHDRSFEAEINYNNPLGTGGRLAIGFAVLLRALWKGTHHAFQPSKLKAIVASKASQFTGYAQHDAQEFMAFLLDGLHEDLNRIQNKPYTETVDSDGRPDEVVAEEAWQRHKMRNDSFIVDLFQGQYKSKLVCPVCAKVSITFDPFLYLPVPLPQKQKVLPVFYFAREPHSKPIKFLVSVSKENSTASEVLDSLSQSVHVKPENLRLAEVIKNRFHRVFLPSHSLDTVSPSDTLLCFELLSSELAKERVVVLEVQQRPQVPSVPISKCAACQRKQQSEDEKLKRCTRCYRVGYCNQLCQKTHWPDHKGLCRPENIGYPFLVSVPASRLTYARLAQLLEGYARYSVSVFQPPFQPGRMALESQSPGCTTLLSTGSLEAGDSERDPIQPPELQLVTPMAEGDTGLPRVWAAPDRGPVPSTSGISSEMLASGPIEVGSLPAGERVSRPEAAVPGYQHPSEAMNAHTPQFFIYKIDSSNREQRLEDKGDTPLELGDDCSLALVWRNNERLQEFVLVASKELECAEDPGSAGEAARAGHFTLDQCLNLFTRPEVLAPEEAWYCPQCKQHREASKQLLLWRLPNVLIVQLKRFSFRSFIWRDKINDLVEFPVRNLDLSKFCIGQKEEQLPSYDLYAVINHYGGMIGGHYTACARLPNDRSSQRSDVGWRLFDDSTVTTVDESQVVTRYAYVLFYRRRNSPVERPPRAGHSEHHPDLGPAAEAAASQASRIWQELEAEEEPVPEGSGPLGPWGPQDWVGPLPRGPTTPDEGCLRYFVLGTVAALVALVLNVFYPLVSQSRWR
In short: (§1)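 Each value is an average log2 ratio of fragment to vehicle, tested by unpaired t-test. The underlying Spectronaut label-free quantities were global-median-normalised, and only proteins with ≥2 unique peptides were included. Triplicate HEK293T lysate samples (495 µg) were exposed to fragment at 200 µM or vehicle for 3 h, then to Biotin-Ahx-Ub-VS at 0.5 µM final for 1 h, before NeutrAvidin enrichment of labelled DUBs, LysC and trypsin digestion, and diaPASEF LC-MS/MS.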

USP22 = biological target: T2, USP22 (UniProt Q9UPT9)
T2 sequence (whole entry): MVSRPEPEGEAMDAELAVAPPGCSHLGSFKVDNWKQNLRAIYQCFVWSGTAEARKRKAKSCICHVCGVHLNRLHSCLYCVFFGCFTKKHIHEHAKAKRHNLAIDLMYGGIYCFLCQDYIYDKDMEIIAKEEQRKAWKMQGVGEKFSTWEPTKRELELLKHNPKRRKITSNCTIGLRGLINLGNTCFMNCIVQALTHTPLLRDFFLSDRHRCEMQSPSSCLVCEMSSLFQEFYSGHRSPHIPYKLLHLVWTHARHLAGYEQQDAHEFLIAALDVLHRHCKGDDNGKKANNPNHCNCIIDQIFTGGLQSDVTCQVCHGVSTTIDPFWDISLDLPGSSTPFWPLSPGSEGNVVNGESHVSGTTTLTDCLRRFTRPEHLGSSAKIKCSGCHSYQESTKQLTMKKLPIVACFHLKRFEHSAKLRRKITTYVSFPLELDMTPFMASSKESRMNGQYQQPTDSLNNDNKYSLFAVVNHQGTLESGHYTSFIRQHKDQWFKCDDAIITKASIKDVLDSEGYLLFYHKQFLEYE
In short: as §1

USP24 = USP24 (UniProt Q9UPU5)
In short: as §1

USP25 = biological target: T3, USP25 (UniProt Q9UHP3)
T3 sequence (whole entry): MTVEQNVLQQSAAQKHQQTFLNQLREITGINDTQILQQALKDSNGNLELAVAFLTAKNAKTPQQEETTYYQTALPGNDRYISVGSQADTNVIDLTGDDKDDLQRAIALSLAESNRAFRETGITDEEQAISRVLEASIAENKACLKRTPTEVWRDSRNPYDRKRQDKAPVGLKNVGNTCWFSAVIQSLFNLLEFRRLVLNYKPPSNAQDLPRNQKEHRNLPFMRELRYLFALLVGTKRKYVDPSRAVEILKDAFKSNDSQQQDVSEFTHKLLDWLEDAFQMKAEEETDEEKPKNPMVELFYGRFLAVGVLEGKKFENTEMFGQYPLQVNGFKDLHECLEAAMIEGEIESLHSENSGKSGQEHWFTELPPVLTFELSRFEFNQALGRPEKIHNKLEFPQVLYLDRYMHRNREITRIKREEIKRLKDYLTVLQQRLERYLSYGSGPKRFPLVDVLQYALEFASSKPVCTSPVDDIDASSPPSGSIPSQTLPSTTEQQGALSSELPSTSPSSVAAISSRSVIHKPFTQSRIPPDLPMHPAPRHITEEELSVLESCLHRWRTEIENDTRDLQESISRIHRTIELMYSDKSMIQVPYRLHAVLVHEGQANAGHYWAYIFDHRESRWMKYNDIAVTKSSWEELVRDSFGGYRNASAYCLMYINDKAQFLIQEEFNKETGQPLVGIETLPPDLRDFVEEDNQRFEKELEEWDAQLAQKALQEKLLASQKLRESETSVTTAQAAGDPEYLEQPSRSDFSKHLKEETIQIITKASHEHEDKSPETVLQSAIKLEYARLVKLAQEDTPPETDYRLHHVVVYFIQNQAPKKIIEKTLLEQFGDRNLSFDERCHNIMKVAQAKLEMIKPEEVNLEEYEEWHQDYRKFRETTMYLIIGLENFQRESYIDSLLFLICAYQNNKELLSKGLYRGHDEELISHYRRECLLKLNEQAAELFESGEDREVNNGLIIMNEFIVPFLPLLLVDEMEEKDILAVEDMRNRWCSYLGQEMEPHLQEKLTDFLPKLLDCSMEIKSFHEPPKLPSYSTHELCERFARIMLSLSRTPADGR
In short: as §1

USP28 = biological target: T4, USP28 (UniProt Q96RU2)
T4 sequence (whole entry): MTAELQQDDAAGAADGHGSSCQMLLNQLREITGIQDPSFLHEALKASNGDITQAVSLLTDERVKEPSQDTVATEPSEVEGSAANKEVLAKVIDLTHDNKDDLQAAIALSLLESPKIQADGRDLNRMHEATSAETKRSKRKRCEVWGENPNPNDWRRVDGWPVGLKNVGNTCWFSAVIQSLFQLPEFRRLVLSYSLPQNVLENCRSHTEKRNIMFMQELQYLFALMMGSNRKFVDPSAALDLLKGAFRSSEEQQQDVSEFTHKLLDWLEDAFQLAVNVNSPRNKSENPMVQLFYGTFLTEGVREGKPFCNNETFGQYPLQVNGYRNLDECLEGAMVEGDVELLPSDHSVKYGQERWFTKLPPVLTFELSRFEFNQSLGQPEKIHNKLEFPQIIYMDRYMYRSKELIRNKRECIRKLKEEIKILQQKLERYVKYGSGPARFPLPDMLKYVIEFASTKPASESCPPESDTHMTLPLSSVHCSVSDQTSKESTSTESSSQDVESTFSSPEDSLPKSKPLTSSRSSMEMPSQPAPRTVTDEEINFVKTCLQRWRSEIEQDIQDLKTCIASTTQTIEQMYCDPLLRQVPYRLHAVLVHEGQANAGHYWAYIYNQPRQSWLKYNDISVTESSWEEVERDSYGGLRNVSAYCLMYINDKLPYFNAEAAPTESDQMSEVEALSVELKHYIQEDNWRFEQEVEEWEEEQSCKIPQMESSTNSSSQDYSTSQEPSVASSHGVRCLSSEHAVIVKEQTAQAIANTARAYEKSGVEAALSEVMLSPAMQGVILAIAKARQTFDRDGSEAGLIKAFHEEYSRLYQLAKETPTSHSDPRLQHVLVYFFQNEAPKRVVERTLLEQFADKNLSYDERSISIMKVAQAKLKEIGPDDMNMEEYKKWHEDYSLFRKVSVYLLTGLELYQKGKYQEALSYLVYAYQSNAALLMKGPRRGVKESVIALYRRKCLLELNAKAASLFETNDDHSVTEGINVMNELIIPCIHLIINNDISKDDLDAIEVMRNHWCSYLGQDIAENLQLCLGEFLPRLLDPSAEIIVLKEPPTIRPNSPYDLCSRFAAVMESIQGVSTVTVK
In short: as §1

Measured: log2 ratio of Biotin-Ahx-Ub-VS probe labelling

Chain of USP24 (Q9UPU5 whole entry): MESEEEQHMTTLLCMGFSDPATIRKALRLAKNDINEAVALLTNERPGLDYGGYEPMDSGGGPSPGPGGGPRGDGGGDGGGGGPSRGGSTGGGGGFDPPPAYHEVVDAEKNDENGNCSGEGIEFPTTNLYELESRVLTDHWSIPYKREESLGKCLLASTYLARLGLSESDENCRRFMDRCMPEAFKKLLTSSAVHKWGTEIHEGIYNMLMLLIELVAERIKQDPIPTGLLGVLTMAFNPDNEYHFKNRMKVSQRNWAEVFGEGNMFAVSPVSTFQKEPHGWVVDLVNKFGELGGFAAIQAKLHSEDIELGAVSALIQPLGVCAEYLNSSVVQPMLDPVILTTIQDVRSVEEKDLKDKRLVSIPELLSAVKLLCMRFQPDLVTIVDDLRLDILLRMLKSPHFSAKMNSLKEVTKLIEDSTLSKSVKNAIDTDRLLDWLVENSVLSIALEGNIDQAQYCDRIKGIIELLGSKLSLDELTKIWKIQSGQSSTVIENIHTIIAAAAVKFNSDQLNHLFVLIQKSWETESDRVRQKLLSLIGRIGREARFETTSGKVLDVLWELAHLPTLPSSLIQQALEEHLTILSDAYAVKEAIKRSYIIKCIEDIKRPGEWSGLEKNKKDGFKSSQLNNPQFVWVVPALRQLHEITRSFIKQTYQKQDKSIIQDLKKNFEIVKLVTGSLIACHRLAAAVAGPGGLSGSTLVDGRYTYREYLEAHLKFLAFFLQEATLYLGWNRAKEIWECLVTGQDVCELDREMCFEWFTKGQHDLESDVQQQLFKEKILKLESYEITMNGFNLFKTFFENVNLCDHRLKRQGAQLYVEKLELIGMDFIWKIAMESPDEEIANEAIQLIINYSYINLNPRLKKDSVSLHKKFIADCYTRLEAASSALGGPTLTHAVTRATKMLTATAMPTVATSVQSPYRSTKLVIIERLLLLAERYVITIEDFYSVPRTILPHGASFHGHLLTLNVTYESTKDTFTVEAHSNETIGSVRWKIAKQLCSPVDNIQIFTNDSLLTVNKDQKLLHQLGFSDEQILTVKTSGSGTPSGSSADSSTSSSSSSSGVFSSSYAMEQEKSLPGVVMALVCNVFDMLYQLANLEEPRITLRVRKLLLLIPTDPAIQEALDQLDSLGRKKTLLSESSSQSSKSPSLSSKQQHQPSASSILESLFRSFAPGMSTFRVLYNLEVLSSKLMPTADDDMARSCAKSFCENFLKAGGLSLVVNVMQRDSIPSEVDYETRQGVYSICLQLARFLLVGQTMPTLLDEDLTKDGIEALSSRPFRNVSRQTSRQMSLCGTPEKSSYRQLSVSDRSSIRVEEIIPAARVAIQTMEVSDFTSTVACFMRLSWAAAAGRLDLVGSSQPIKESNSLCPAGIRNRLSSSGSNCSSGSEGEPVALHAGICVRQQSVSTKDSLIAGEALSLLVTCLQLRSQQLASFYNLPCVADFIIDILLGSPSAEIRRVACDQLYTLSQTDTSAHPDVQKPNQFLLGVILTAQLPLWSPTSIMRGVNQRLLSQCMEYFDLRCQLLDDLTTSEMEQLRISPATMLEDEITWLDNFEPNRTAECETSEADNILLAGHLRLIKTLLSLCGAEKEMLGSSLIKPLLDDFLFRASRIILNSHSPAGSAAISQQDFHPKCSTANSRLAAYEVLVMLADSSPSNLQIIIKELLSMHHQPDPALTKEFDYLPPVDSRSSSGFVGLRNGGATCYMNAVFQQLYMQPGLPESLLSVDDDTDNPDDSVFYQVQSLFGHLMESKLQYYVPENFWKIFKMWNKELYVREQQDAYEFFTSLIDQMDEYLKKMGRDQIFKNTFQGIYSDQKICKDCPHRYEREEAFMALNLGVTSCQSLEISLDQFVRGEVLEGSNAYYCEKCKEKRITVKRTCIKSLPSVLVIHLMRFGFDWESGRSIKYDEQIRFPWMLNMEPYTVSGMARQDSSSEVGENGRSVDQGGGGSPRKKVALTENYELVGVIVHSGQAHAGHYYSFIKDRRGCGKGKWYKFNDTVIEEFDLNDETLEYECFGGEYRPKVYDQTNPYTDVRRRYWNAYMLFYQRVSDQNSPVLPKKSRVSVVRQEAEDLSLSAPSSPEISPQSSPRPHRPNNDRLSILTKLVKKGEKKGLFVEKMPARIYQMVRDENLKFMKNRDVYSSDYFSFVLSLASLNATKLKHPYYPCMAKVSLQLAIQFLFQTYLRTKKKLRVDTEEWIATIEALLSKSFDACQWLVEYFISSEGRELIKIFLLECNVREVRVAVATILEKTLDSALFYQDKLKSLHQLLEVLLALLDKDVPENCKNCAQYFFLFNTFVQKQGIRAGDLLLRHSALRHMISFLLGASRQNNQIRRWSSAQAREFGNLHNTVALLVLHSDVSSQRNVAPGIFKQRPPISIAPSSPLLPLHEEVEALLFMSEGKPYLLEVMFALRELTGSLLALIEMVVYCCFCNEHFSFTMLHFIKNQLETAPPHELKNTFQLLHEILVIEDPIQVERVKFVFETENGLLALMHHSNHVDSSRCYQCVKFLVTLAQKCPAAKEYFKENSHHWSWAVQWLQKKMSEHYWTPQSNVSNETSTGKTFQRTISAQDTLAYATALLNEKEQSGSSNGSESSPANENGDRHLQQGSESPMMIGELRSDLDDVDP

O=C(CCl)N(Cc1ccsc1)C1CC1
inactive: USP19 -0.0676 | USP22 0.255 | USP24 -0.704 | USP25 -0.45 | USP28 -0.283
